Test [1] concerns the target Cytochrome P450 3A4 (Homo sapiens) (UniProt P08684). Kind of test: qHTS Assay for Inhibitors and Substrates of Cytochrome P450 3A4 (AID 884). Note: % is set by controls: 0 for no effect and ±100 for the full control effect; nearly all actives have a fitted effect of over 50% in size. An outline of the steps: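 Luminescent readout of luciferin produced by CYP3A4 (20 nM) dealkylation of Luciferin-PPXE, 25 uM (its KM). NADPH-driven reaction ran 60 min at RT after 10 min compound preincubation; data scaled to 57 uM ketoconazole as 100% inhibition.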
On the technique in general: qHTS replaces the single test concentration by a dilution series.

Test [2] can be described thus: Confirmation and Secondary Assay for Modulators of Hemoglobin Beta Chain Splicing at IVS2 654 locus (AID 910).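 Note: HeLa cells stably carrying EGFP split by mutant beta-globin IVS2-654 intron; % of control where 0% means no effect.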 In outline:
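HeLa cells stably expressing EGFP interrupted by β-globin IVS2-654 intron, seeded overnight in Opti-MEM/2% FCS, then treated 2 days at 37 °C. Restored splicing read as total peak GFP intensity per well by laser scanning cytometry (488 nm excitation, 500–520 nm emission); 500 nM antisense PNA as control.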

Test [3] is described as follows: Confirmation and Secondary Assay for Modulators of Hemoglobin Beta Chain Splicing at IVS2 705 locus (AID 930).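 Note: HeLa cells stably expressing the EGFP-705 splicing reporter; GFP fluorescence per well restored by corrected splicing of the IVS2-705 intron in EGFP; % of control where 0% means no effect.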 An outline of the steps:
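HeLa cells stably carrying EGFP interrupted by mutant beta-globin intron 2 (IVS2-705) treated 2 days at 37C with compound; 500 nM antisense PNA as control. Correct splicing read as total peak GFP intensity per well by laser-scanning cytometry.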

The nature of test [4]: qHTS Assay for Lipid Storage Modulators (AID 1519; calls by dose curve; for activity change, negative = inhibition: % is set by controls: 0 for no effect and ±100 for the full control effect). Conditions: Drosophila S3 cells, BODIPY lipid droplet/cell ratio, laser cytometry, cells loaded with oleic acid; for activity change, negative = inhibition: at 57.5 µM (top of the series). An outline of the steps:
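Cells seeded at 5,000 per well were treated with compounds over a concentration series and loaded with oleic acid (400 uM, as added). Lipid droplet fluorescence (488 nm excitation, 500-530 nm channel) was read by laser-scanning cytometry and normalized to 20 uM Triacsin C.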

The target in test [5] is Ubiquitin carboxyl-terminal hydrolase 1 (Homo sapiens) (UniProt O94782). Kind of test: Inhibitors of USP1/UAF1: Pilot qHTS (AID 504865).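 Note: rhodamine fluorescence freed from ubiquitin-rhodamine substrate followed over time; top concentration of the series differs between compounds; % is set by controls: 0 for no effect and ±100 for the full control effect; nearly all actives have a fitted effect of over 35% in size.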 An outline of the steps:
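USP1/UAF1 complex (1nM) preincubated with compound 15 min at room temperature, then Ub-Rho substrate (150nM final) added. Fluorescence read kinetically at 480/540 nm, 6 reads every 60 seconds. Buffer: 50mM HEPES pH 7.8, 0.5mM EDTA, 0.1 mg/ml BSA, 1mM TCEP, 0.01% Tween-20.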

Where [6] appears, read: measured here: cell count channel max response.
Setting [7] is: measured here: lipid channel max response.

Structures are written as SMILES. Records with an inconclusive call do not appear. Calls of active or inactive are those of the source. Unless noted, calls come from the whole dose curve; as a rule, active = well fitted curve in the direction sought with a large enough effect; inconclusive = small, poorly fitted or top-dose-only effect, or another doubt; inactive = no such curve, though single readings can be large; an effect the other way counts as inactive or inconclusive.

Sequence of Cytochrome P450 3A4 (Homo sapiens) (P08684 whole entry, looked up): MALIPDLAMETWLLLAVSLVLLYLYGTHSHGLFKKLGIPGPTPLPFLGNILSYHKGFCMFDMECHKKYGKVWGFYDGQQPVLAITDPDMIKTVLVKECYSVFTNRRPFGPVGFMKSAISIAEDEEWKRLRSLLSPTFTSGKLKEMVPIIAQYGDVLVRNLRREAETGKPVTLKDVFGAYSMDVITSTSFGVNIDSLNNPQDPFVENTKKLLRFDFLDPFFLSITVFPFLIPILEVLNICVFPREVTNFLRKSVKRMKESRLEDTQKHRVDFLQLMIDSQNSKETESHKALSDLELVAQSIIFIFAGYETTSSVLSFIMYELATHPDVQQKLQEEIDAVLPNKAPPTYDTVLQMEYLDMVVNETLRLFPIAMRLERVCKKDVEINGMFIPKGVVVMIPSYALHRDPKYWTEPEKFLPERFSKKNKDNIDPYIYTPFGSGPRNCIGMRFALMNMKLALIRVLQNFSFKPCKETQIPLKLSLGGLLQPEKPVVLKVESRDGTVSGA
Sequence of Ubiquitin carboxyl-terminal hydrolase 1 (Homo sapiens) (O94782 whole entry, looked up): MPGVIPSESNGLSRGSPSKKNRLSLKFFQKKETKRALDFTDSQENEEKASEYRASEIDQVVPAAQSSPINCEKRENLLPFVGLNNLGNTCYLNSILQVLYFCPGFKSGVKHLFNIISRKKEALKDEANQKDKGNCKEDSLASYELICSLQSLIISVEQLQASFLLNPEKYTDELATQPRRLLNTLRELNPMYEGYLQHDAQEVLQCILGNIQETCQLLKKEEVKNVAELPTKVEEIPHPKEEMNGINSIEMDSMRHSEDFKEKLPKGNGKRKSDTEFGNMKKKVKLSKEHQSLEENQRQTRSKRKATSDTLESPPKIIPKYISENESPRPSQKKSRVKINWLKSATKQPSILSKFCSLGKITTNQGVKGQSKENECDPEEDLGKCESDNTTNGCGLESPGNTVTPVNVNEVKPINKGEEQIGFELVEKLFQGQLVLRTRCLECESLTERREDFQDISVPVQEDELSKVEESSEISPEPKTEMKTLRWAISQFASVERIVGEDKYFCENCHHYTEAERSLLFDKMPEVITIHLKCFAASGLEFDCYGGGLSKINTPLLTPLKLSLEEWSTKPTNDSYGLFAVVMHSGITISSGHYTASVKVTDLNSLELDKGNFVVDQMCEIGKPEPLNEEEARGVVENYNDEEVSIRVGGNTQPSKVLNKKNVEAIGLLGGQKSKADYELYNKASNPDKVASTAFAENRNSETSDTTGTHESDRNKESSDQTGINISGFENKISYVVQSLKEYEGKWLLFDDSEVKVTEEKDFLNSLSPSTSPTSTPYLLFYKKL

Regarding `CC(=O)NC(CCC(=O)O)C(=O)O` (stereo not drawn), the Potency result in test [1], in test [2], in test [3] and in test [5] was “inactive” in each case. For the same compound, the activity change, negative = inhibition in test [4] was 11.4% (inactive). The results for the max response in test [4] (setting [6]) and in test [4] (setting [7]) were 14.5% and 27.6%, respectively.
`COc1ccc(-c2cc(=O)c3c(O)cc(O[C@@H]4OC(COC5OC(C)C(O)C(O)[C@@H]5O)C(O)C(O)C4O)cc3o2)cc1` (stereo partly drawn): the Potency result in test [1], in test [2], in test [3] and in test [5] was “inactive” each time. Moreover, the activity change, negative = inhibition in test [4] was 5.1% (inactive). The max response in test [4] (setting [6]) is -4.97%; in test [4] (setting [7]), 1.77%.
As for `CC(=O)OC1CCC2(C)C3CC(=O)C4(C)C(CC5OC6(CCC(C)CO6)C(C)C54)C3CC[C@H]2C1` (stereo partly drawn), the Potency entry in test [1], in test [2], in test [3] and in test [5] was “inactive” throughout. Besides, the activity change, negative = inhibition in test [4] is 5.04% (inactive). The max response in test [4] (setting [6]) was determined as 11.2%; in test [4] (setting [7]), 17.7%.
For the compound `COc1cc(NS(C)(=O)=O)ccc1Cc1c2ccccc2nc2ccccc12`, the Potency result in test [1], in test [2], in test [3] and in test [5] was “inactive” throughout. Besides, the activity change, negative = inhibition in test [4] was 4.8% (inactive). Moreover, the max response in test [4] (setting [6]) stood at 13%; in test [4] (setting [7]), 21.3%.
On to `CC(C)=CC1C(C(=O)O)C1(C)C` (stereo not drawn), for which the Potency entry in test [1], in test [2], in test [3] and in test [5] was “inactive” in each case. The activity change, negative = inhibition in test [4] is 7.47% (inactive). For the same compound, the max response in test [4] (setting [6]) turned out to be 18%; in test [4] (setting [7]), 29.9%.
On to `CCCC1CC(C(=O)N[C@H](C(C)O)C2OC(SC)[C@@H](O)C(O)C2O)N(C)C1` (stereo partly drawn), for which the Potency result in test [1], in test [2], in test [3] and in test [5] was “inactive” in each case. Moreover, in test [4], the activity change, negative = inhibition was 12.2% (inactive). Moreover, the max response came out at 19.1% in test [4] (setting [6]) and 38.8% in test [4] (setting [7]).
Take `COc1ccc2c(C)cc(=O)oc2c1`: the Potency entry in test [1], in test [2], in test [3] and in test [5] was “inactive” each time. The activity change, negative = inhibition in test [4] is 8.28% (inactive). The max response in test [4] (setting [6]) came to 31.7%; in test [4] (setting [7]), 42.1%.
Take `CC(=O)Oc1c(C)cccc1C(=O)O`: the Potency result in test [1], in test [2], in test [3] and in test [5] was “inactive” in each case. The activity change, negative = inhibition in test [4] was 5.46% (inactive). The max response in test [4] (setting [6]) was 15.6%; in test [4] (setting [7]) it was 23.9%.
As for `CC1CCC2(OC1)OC1CC3C4CC[C@@H]5CC(O)CC[C@@]5(C)C4CC(=O)[C@]3(C)C1C2C` (stereo partly drawn), the Potency result in test [1], in test [2], in test [3] and in test [5] was “inactive” each time. Also, the activity change, negative = inhibition in test [4] is 9.56% (inactive). The max response amounted to 0.354% in test [4] (setting [6]) and 13.1% in test [4] (setting [7]).
For `COc1cccc2c1CCC1=CC(=O)CC[C@@]12C`, the Potency entry in test [1], in test [2], in test [3] and in test [5] was “inactive” throughout. Besides, the activity change, negative = inhibition in test [4] is 11.4% (inactive). In addition, the max response in test [4] (setting [6]) stood at 2.03%; in test [4] (setting [7]) it was 15.6%.
With `O=C(Oc1cc(OC(=O)c2ccccc2)c2c(c1)OC(c1ccc(OC(=O)c3ccccc3)c(OC(=O)c3ccccc3)c1)[C@@H](OC(=O)c1ccccc1)C2)c1ccccc1` (stereo partly drawn), the Potency entry in test [1], in test [2], in test [3] and in test [5] was “inactive” in each case. In addition, the activity change, negative = inhibition in test [4] is -8.04% (inactive). In addition, the max response in test [4] (setting [6]) amounted to 23.3%; in test [4] (setting [7]) it was 15.7%.
Turning to `C/C=C(/C)C(=O)OC1Cc2c(ccc3ccc(=O)oc23)OC1(C)C` (stereo not drawn), the Potency entry in test [1], in test [2], in test [3] and in test [5] was “inactive” each time. Moreover, the activity change, negative = inhibition in test [4] was 2.21% (inactive). Also, the max response was 9.88% in test [4] (setting [6]) and 14.5% in test [4] (setting [7]).
For the compound `CC(C)(O)CCC(O)[C@@](C)(O)C1CC[C@]2(O)C3=CC(=O)C4CC(O)C(O)C[C@]4(C)C3CC[C@]12C` (stereo partly drawn), the Potency entry in test [1], in test [2], in test [3] and in test [5] was “inactive” each time. Further, the activity change, negative = inhibition in test [4] is 2.72% (inactive). The figures for the max response in test [4] (setting [6]) and in test [4] (setting [7]) were -2.83% and 0.37%, respectively.
For the compound `Cn1c(=O)[nH]c2nc[nH]c2c1=O`, the Potency result in test [1], in test [2], in test [3] and in test [5] was “inactive” in each case. In test [4], the activity change, negative = inhibition was 5.61% (inactive). Moreover, the values for the max response in test [4] (setting [6]) and in test [4] (setting [7]) were 14% and 22.4%, respectively.
`CC(=O)OC1CC[C@@]2(C)C(CC[C@@]3(C)C2CC=C2C4CC(C)(C)CC[C@]4(C)CC[C@@]23C)C1(C)C` (stereo partly drawn): the Potency result in test [1], in test [2], in test [3] and in test [5] was “inactive” in each case. Moreover, the activity change, negative = inhibition in test [4] was 4.64% (inactive). For the same compound, the max response in test [4] (setting [6]) came to 6.83%; in test [4] (setting [7]), 14%.
Take `COc1cc(O)ccc1C(C)=O`: the Potency result in test [1], in test [2], in test [3] and in test [5] was “inactive” throughout. In addition, the activity change, negative = inhibition in test [4] was 7.68% (inactive). Moreover, the max response in test [4] (setting [6]) was determined as 24.4%; in test [4] (setting [7]), 34.1%.
`COc1cc2c(cc1O)C(Cc1ccc(O)cc1)N(C)CC2` (stereo not drawn): the Potency result in test [1], in test [2], in test [3] and in test [5] was “inactive” throughout. The activity change, negative = inhibition in test [4] was 2.46% (inactive). In addition, the figures for the max response in test [4] (setting [6]) and in test [4] (setting [7]) were 13.5% and 17.7%, respectively.
Turning to `COc1ccc(C2CC(=O)c3c(O)cc(O[C@H]4OC(COC5OC(C)C(O)C(O)[C@@H]5O)C(O)C(O)C4O)cc3O2)cc1O` (stereo partly drawn), the Potency result in test [1], in test [2], in test [3] and in test [5] was “inactive” throughout. In addition, the activity change, negative = inhibition in test [4] is -1.5% (inactive). For the same compound, the max response is 1.58% in test [4] (setting [6]) and -1.01% in test [4] (setting [7]).
Take `O=C(O)C1CC(C2CCCCN2)CN2CCCCC12` (stereo not drawn): the Potency entry in test [1], in test [2], in test [3] and in test [5] was “inactive” throughout. Moreover, the activity change, negative = inhibition in test [4] was 2.57% (inactive). Moreover, the results for the max response in test [4] (setting [6]) and in test [4] (setting [7]) were -1.28% and 1.78%, respectively.

For the origin of these results see PubChem BioAssay (NCATS).
